Assay outcomes (PubChem BioAssay)
HCMV inh – human cytomegalovirus inhibition; actives 4.5% (n = 410,000); activity change, negative = inhibition, % at 57.5 µM; AID 1259415; HFF cells, HCMV-luciferase reporter, 72 h; active compounds read low; in the data active means activity change below about -60%; inconclusive means no clear call, values can overlap the other calls; inactive means above about -39%
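Two compound doses tested in HFFs infected with HCMV-luciferase, MOI 1 PFU/cell, 72 h at 37C. Lysate luminescence read with OneGlo; data normalized against buffer-only and 10uM Salinomycin inhibitor controls.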
LASV entry inh – Lassa virus entry inhibition | Lassa virus pseudotype entry inhibition, cell reporter | actives 1.2% (n = 300,000) | Potency, µM (highest dose often 37.9 µM), most hits filed as inhibitors; calls by dose curve; tested in HEK293 cells; further: nearly all actives have a fitted effect of over 50% in size
FMDV inh – antivirals against foot and mouth disease virus; FMDV antiviral cell-based qHTS; Potency, µM (series often up to 57.9 µM), most hits filed as inhibitors; actives 1.2% (n = 410,000); AID 1159524; calls by dose curve; tested in HEK293T cells; further: read-out not given here; nearly all actives have a fitted effect of over 45% in size
Vaccinia Venus – vaccinia inhibition (Venus reporter) | actives 0.46% (n = 330,000) | Potency, µM (series often up to 36.5 µM), usual class: inhibitors | Vaccinia virus Venus reporter expression, fluorescence; calls by dose curve; tested in A549 cells; further: nearly all actives have a fitted effect of over 30% in size
MARV entry inh – inhibitors of Marburg virus binding or cell entry; Marburg virus pseudotyped entry inhibition, cell reporter; Potency, µM (highest dose often 37.8 µM), usual class: inhibitors; actives 1.8% (n = 300,000); AID 540276; calls by dose curve; tested in HEK293 cells
VACV mCherry inh – vaccinia inhibition (mCherry reporter). Vaccinia virus mCherry reporter infection, fluorescence. Potency, µM (highest dose often 36.5 µM), most hits filed as inhibitors. actives 0.63% (n = 310,000). AID 720579; calls by dose curve; tested in A549 cells; further: nearly all actives have a fitted effect of over 35% in size
Each line names hits and unclear results; the compound was inactive in the other large screens. The list is not random: actives were taken first. Their share in the collection is about 6.5%.

CCCN(CCC)c1nc(N)nc(C#N)n1	none (no result: HCMV inh, LASV entry inh, FMDV inh, MARV entry inh)
Cc1cccc2c1NC(=O)C2(c1ccc(O)cc1)c1ccc(O)cc1	none (no result: VACV mCherry inh)
O=C(N/N=C/c1ccc(OC(F)F)cc1OC(F)F)NC1CCCCC1	LASV entry inh 11µM
CCCCN1C(C)=CC(=C2C(=O)c3ccccc3C2=O)C=C1C	LASV entry inh inconclusive, MARV entry inh inconclusive
CC(C)(C)OC(=O)N1CCC(c2nnc(SCc3cccc(Cl)c3)o2)CC1	LASV entry inh inconclusive
Cc1ccc(C(C)C)c(O)c1C(=O)O	HCMV inh -63 (no result: LASV entry inh, MARV entry inh)
Cn1cc(CN2CCC(C(=O)NC(c3ccc(-c4ccccc4)cc3)c3cnccn3)CC2)c2ccccc21 (configuration not stated)	Vaccinia Venus 11µM, VACV mCherry inh inconclusive (no result: LASV entry inh, MARV entry inh)
CCOC(=O)/C(=C\c1ccc(N2CCC(c3ccccc3)=N2)cc1)C(C)=O	LASV entry inh 7.9µM, MARV entry inh 2.8µM
Cc1ccc(/C=N/NC(=O)c2cc(-c3ccncc3)nc3ccccc23)o1	HCMV inh -64, MARV entry inh inconclusive, VACV mCherry inh inconclusive
Cc1cccc(C(=O)Nc2sc3c(c2C(=O)O)CCC3)c1	FMDV inh inconclusive (no result: LASV entry inh, Vaccinia Venus, MARV entry inh, VACV mCherry inh)
Cc1ccccc1Cn1c2ccccc2c2cnn(CC(=O)NCCc3ccc(Cl)cc3)c(=O)c21	MARV entry inh inconclusive
NC12CC3CC(CC(C3)C1)C2	MARV entry inh inconclusive
O=C(Nc1ccccn1)C1CCN(c2ncnc3c2nc2n3CCCCC2)CC1	HCMV inh -84.3, FMDV inh inconclusive (no result: LASV entry inh, Vaccinia Venus, MARV entry inh, VACV mCherry inh)
CCOC(=O)c1c(NC(=O)c2ccc(Br)cc2)sc2c1CCCC2	none (no result: MARV entry inh)
Cc1ccc(-c2cc(C(=O)NCCCN3CCCC3)c3ccccc3n2)cc1C	LASV entry inh inconclusive, MARV entry inh 11.2µM
CCN1CCN(C(=O)c2ccc3c(c2)N(Cc2ccc(Cl)cc2)C(=O)c2ccccc2S3(=O)=O)CC1	HCMV inh -61
COc1ccc(-c2cc(C(F)(F)F)nc(SCCC(=O)Nc3ccc(NC(C)=O)cc3)n2)cc1	none
O=C(N/N=C/c1ccc([N+](=O)[O-])o1)c1cc(-c2ccc(-c3ccccc3)cc2)nc2ccccc12	HCMV inh -99, LASV entry inh inconclusive, FMDV inh inconclusive, MARV entry inh inconclusive, VACV mCherry inh inconclusive
CCOC(=O)c1ccc(NC(=O)C(C)Sc2nc(=O)cc(N)n2CCc2ccccc2)cc1 (configuration not stated)	MARV entry inh 5µM
CCCCCCN1C=CC(=C2C(=O)c3ccccc3C2=O)C=C1	HCMV inh -66 (no result: LASV entry inh, Vaccinia Venus, MARV entry inh, VACV mCherry inh)
CCOC(=O)c1cccn1C1C(=O)N(Cc2ccc(C(F)(F)F)cc2)c2ccc(OC(F)(F)F)cc21 (configuration not stated)	none (no result: LASV entry inh, FMDV inh, Vaccinia Venus, MARV entry inh, VACV mCherry inh)
COc1cccc(NC(=O)CSc2nc3ccccc3nc2N2CCOCC2)c1	HCMV inh inconclusive, LASV entry inh 7.1µM, MARV entry inh inconclusive
CSC1=NC(C)(C)C=C(/C=C/c2ccc(Cl)cc2)N1	HCMV inh -73.6, LASV entry inh inconclusive, FMDV inh 20µM, MARV entry inh inconclusive
COc1cc2cc(-c3ccc(OC)c(OC)c3C)nc(N)c2cc1OC	HCMV inh -92.0, LASV entry inh inconclusive, MARV entry inh inconclusive, VACV mCherry inh inconclusive
COc1ccc(/C=C/C(=O)c2c(O)c(OC)c3occc3c2OC)cc1OC	none (no result: HCMV inh, LASV entry inh, FMDV inh, MARV entry inh)
Cc1cc(C2(c3ccc(O)c(C)c3)C(=O)Nc3ccccc32)ccc1O	HCMV inh -80, LASV entry inh inconclusive, FMDV inh inconclusive, Vaccinia Venus inconclusive, MARV entry inh inconclusive (no result: VACV mCherry inh)
Cc1cc(Nc2ccccc2Cl)c2ccccc2n1	HCMV inh -73.4, LASV entry inh inconclusive, FMDV inh inconclusive, MARV entry inh inconclusive
CC(C)C[C@@H](COc1ccccc1)N1CCN(Cc2ccccc2)CCC1=O	HCMV inh -102.5 (no result: LASV entry inh, MARV entry inh)
COc1ccccc1-c1cc(C(=O)N/N=C/c2ccc(C)o2)c2ccccc2n1	LASV entry inh inconclusive, MARV entry inh inconclusive
O=C(N/N=C/c1ccc([N+](=O)[O-])o1)c1cc(-c2ccncc2)nc2ccccc12	HCMV inh -67, LASV entry inh inconclusive, MARV entry inh inconclusive (no result: Vaccinia Venus, VACV mCherry inh)
